Results on 13 compounds are retold here after PubChem BioAssay (NCI).

Some test systems named below: SK-MEL-2 melanoma; EKVX NSCLC; SN12C renal; UO-31 renal; TK-10 renal; ACHN renal; CAKI-1 renal; A498 renal; CCRF-CEM leukemia; MOLT-4 leukemia.
Common to all, as to assay: NCI-60 one-dose screen, 48 h (100 = growth as untreated, 0 = no growth, -100 = all killed)
Conditions in all cases: 10 µM unless noted

This is part of a sample that, as a whole, favours compounds with a hit. Of some 83,000 tested, about 20% had one in any assay.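 Treatment: one concentration, 48 hours, 96-well format. Scoring: percent growth, with anything below 10 considered active.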 Values without a mark were called inactive. Calls of active or inactive are those of the source.

For the compound `CCCCOC(=O)c1c(C)[nH]c(/C=C2\N=C(c3ccc[nH]3)C=C2OC)c1C`, the growth is -64.6% (active) in the assay on SK-MEL-2 melanoma; -8.89% (active) with EKVX NSCLC; 8.83% (active) in the assay with SN12C renal; -72.2% (active) in the assay on UO-31 renal; 9.12% (active) with TK-10 renal; -40.4% (active) in the assay with ACHN renal. The growth in the assay with CAKI-1 renal is -29.2% (active); in the assay with A498 renal, -13.4% (active); in the assay on CCRF-CEM leukemia, 12.6%; with MOLT-4 leukemia, 8.13% (active).

Turning to `COc1ccccc1S(=O)Nc1ccccc1` (stereo not given), the growth in the assay on SK-MEL-2 melanoma is 82.5%; in the assay with EKVX NSCLC, 106%; in the assay on SN12C renal, 94.4%; with UO-31 renal, 85.9%; in the assay with TK-10 renal it was 101%; with ACHN renal it was 107%. The growth was 98.2% in the assay with CAKI-1 renal, 82.9% in the assay on A498 renal, 93.6% in the assay with CCRF-CEM leukemia and 103% in the assay with MOLT-4 leukemia.

Turning to `NC(=S)Cc1ccccc1`, the growth with SK-MEL-2 melanoma was 103%; in the assay on EKVX NSCLC, 97.9%; in the assay with SN12C renal it was 94.7%; in the assay with UO-31 renal, 84.4%; in the assay on TK-10 renal, 94.3%; with ACHN renal it was 98.1%. Further, the growth was 89.1% with CAKI-1 renal, 73.6% in the assay on A498 renal, 105% in the assay with CCRF-CEM leukemia and 103% in the assay on MOLT-4 leukemia.

In the case of `COC(=O)c1cc(O)c2c(c1C(=O)OC)C[C@H]1[C@@H]3CC=C4C[C@@H](O)CC[C@]4(C)[C@H]3CC[C@]21C`, the growth is 78.7% in the assay on SK-MEL-2 melanoma; 55% in the assay on EKVX NSCLC; 71.3% in the assay on SN12C renal; 39.9% in the assay with UO-31 renal; 55% in the assay on TK-10 renal; 39.9% with ACHN renal. In addition, the growth was 26.2% in the assay on CAKI-1 renal, 49.8% in the assay on A498 renal, 37.8% in the assay with CCRF-CEM leukemia and 35.6% in the assay on MOLT-4 leukemia.

For `COc1c(B(O)O)cccc1-c1nc2ccc3[nH]ncc3c2c2c1CCC2`, the growth is 58.2% in the assay on SK-MEL-2 melanoma; 47.9% with EKVX NSCLC; 74.3% in the assay on SN12C renal; 23.5% in the assay on UO-31 renal; 36.4% in the assay with TK-10 renal; 36.4% with ACHN renal. In addition, the growth with CAKI-1 renal is 16.6%; in the assay on A498 renal it was 34.7%; in the assay with CCRF-CEM leukemia it was 64.2%; in the assay on MOLT-4 leukemia, 61.6%.

`COc1ccc(-c2cc(-c3ccc(Cl)cc3)nc(SCCCCCCC(=O)NO)n2)cc1`: the growth is 87.1% with SK-MEL-2 melanoma; 44.2% in the assay on EKVX NSCLC; 41.3% with SN12C renal; 11.8% with UO-31 renal; 34.7% in the assay on TK-10 renal; 16.1% in the assay with ACHN renal. Also, the growth in the assay with CAKI-1 renal is 4.58% (active); in the assay on A498 renal, 52%; in the assay on CCRF-CEM leukemia, 3.36% (active); with MOLT-4 leukemia, 9.33% (active).

For `Cc1ccc(N)c(O)c1`, the growth with SK-MEL-2 melanoma is 100%; with EKVX NSCLC, 98.6%; with SN12C renal it was 115%; in the assay with UO-31 renal it was 84.5%; in the assay with TK-10 renal, 158%; with ACHN renal, 91%. Also, the growth in the assay with CAKI-1 renal is 94.8%; in the assay with A498 renal, 50.7%; with CCRF-CEM leukemia, 77.9%; in the assay on MOLT-4 leukemia, 106%.

On to `CCN(CCNc1ccc(C)c2sc3cc(Cl)ccc3c(=O)c12)CC(C)O` (stereo not given), for which the growth in the assay with SK-MEL-2 melanoma is 40.7%; in the assay on EKVX NSCLC, 88.9%; in the assay with SN12C renal, 48.7%; in the assay on UO-31 renal, -61.8% (active); in the assay on TK-10 renal, 76.7%; in the assay on ACHN renal it was 44.7%. Besides, the growth with CAKI-1 renal is 43.7%; in the assay on A498 renal, 51.4%; in the assay with CCRF-CEM leukemia, 36.8%; in the assay on MOLT-4 leukemia, 34.5%.

Consider `O=c1c2c3c(sc2n2cnnc2n1Cc1ccccc1)CCCC3`, for which the growth is 97.6% with SK-MEL-2 melanoma; 71.2% with EKVX NSCLC; 105% in the assay on SN12C renal; 7.39% (active) in the assay on UO-31 renal; 115% in the assay on TK-10 renal; 99.1% in the assay on ACHN renal. Besides, the growth in the assay with CAKI-1 renal is 95.3%; with A498 renal, 92.1%; in the assay on CCRF-CEM leukemia, 82.4%; with MOLT-4 leukemia, 86.3%.

Regarding `O=C(N=c1n(-c2ccccc2)nc2n1CCN2C1=NCCN1)c1ccc(Cl)cc1`, the growth was 106% in the assay with SK-MEL-2 melanoma; 93.9% in the assay with EKVX NSCLC; 80.1% with SN12C renal; 57.9% in the assay on UO-31 renal; 89.5% in the assay with TK-10 renal; 96.7% with ACHN renal. Further, the growth in the assay on CAKI-1 renal is 79.2%; in the assay on A498 renal, 68.3%; in the assay with CCRF-CEM leukemia it was 77.8%; with MOLT-4 leukemia it was 77.7%.

On to `CCCCOC(=O)c1cccc([N+](=O)[O-])c1`, for which the growth with SK-MEL-2 melanoma is 113%; with EKVX NSCLC, 93.4%; in the assay with SN12C renal, 108%; in the assay on UO-31 renal, 94.7%; in the assay with TK-10 renal, 111%; in the assay on ACHN renal, 112%. In addition, the growth with CAKI-1 renal was 105%; with A498 renal, 94.7%; in the assay on CCRF-CEM leukemia it was 1.56% (active); with MOLT-4 leukemia, 122%.

For `CCc1ccc(NC(=O)N[C@@H](Cc2cc(F)cc(F)c2)C(=O)N[C@@H]2C(=O)N3C[C@H](O)C[C@H]3C(=O)N3CCOC[C@H]3C(=O)N[C@@H](C)C(=O)N3C[C@H](C)C[C@H]3C(=O)O[C@H]2C)cc1`, the growth was 29% with SK-MEL-2 melanoma; 79% in the assay with EKVX NSCLC; 24.3% with SN12C renal; 78.7% in the assay with UO-31 renal; 95.8% with TK-10 renal; 103% in the assay on ACHN renal. Also, the growth in the assay on CAKI-1 renal is 84.4%; in the assay on A498 renal, 38.6%; with CCRF-CEM leukemia, 50.9%; with MOLT-4 leukemia, 43.3%.

Turning to `O=C(Nc1ccc(Cl)c(C(F)(F)F)c1)Nc1ccc(-c2cccnc2)cc1N1CCC(CO)CC1`, the growth in the assay on SK-MEL-2 melanoma is -10.3% (active); in the assay on EKVX NSCLC, 37.2%; in the assay on SN12C renal, 31%; with UO-31 renal it was 21.9%; in the assay on TK-10 renal it was 22.2%; in the assay on ACHN renal, 17.3%. Further, the growth in the assay on CAKI-1 renal is 34.3%; in the assay with A498 renal it was 14.3%; with CCRF-CEM leukemia, 9.72% (active); in the assay on MOLT-4 leukemia it was 4.83% (active).
